Compound activity deposited in PubChem by several laboratories.
aDG glyco act = alpha-DG glycosylation activation. 0.22% of 360,000 active. Pro5-aDG cells, alpha-DG glycosylation AlphaScreen (IIH6); 0% Pro5, 100% B10-LARGE cell signal. activation, % at 10 µM;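 active means activation of at least 8% versus controls, or a plate z-score of at least 8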;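 further: Pro5 are CHO cells carrying HIG-tagged alpha-DG that lacks glycosylation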
EBNA-1 inhibitor = blocks EBNA-1 binding to DNA. EBNA-1 DNA binding, fluorescence polarization. inhibition, % at 14.8 µM. 0.34% of 300,000 active. AID 1950; in the data active means inhibition above about 28%
ZTA DNA inh = counter-screen for EBNA-1 inhibitors: inhibitors of Epstein-Barr virus ZTA; P03206; ZTA-DNA binding, fluorescence polarization; 0.15% of 320,000 active; AID 2234; inhibition, % at 11 µM; in the data active means inhibition above about 33%
Target sequence (P03206 whole entry, looked up): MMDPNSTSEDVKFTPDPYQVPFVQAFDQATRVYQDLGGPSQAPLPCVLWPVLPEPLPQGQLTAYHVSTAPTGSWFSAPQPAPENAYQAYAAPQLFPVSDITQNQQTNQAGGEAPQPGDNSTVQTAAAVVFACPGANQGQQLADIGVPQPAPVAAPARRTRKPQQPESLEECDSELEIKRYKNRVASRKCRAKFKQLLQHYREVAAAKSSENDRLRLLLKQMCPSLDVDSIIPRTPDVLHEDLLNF
p47phox inh = blocks human p47phox regulatory protein of NADPH oxidases. p47phox/p22phox peptide binding, fluorescence polarization, 2 h. inhibition, % at 24.7 µM. 0.53% of 220,000 active;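 active means inhibition above about 30%, limit read from the data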
Target sequence (P14598 whole entry, looked up): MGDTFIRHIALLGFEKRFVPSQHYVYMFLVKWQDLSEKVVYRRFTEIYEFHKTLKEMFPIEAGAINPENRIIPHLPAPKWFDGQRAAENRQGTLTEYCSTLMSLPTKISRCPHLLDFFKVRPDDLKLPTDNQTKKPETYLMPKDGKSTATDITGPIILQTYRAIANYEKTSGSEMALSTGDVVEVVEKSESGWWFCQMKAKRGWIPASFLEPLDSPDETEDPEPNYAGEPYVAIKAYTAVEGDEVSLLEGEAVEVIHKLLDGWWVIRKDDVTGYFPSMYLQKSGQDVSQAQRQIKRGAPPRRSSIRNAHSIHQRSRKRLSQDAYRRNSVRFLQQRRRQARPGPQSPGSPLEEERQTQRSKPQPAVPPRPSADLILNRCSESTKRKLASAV
PG9 binder = PG9 antibody binding by small molecule; TR-FRET gp120-PG9 antibody binding; inhibition, % at 6.7 µM; 0.43% of 360,000 active; AID 624416; in the data active means inhibition above about 8.5%
Rev-erbA mod = modulators of human Rev-erb alpha DNA binding. Rev-erbα–FITC-DNA binding, fluorescence polarization, 90 min. P20393. activity, % at 10 µM. 0.79% of 370,000 active;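 active means activity above about 14%, limit read from the data; passing the limit was not always enough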
PG9 binder conf = confirmation of small molecules binding HIV-1 gp120 antibody PG9 | shares compounds with PG9 binder | TR-FRET PG9 antibody binding, biochemical | inhibition, % at 6.7 µM | 90% of 1,500 active | AID 651571; in the data active means inhibition above about 9%
PGV04 Ab binding = binds control antibody PGV04 in PG9 binder counter-screen; shares compounds with PG9 binder; TR-FRET PGV04 antibody-gp120 binding, biochemical; inhibition, % at 6.7 µM; 95% of 1,500 active; AID 651604; in the data active means inhibition above about 9.5%
Rev-erbA confirm = confirmation of modulators of human Rev-erb alpha DNA binding. shares compounds with Rev-erbA mod. Rev-erb alpha FITC-DNA binding, fluorescence polarization, 90 min. activation, % at 25 µM. 61% of 3,000 active;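 active means activation at or above a set limit, or at least 3 SD above the negative control mean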
RORg counter = RORgamma DNA-binding activity, dose-response counter-screen | shares compounds with Rev-erbA mod | purified RORgamma protein-FITC-DNA binding, fluorescence polarization | IC50, µM | 8% of 910 active;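 active means Compounds whose fitted half-maximal concentration for disrupting protein-DNA binding is below 10 micromolar; the record names Rev-erb in its text, so the target is in doubt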
Each line names hits and unclear results; the compound was inactive in the other large screens (follow-up assays come after a bar, where shown). Rows were chosen to be rich in hits. Some 1.9% of all compounds tested hit in one or more screens of this group.

CCCC(=O)Nc1sc(C)c(-c2ccc(OC)cc2)c1C#N	PG9 binder 9.1, Rev-erbA mod 24 | PG9 binder conf 19 | PGV04 Ab binding 23 | Rev-erbA confirm 28
O=C(CSc1ncnc2c1oc1ccccc12)c1cccs1	PG9 binder 29, Rev-erbA mod 73 | PG9 binder conf 30 | PGV04 Ab binding 52 | Rev-erbA confirm 66 | RORg counter inactive
C[C@]12C=CC(=O)C=C1CCC1C2[C@@H](O)C[C@@]2(C)C1CC[C@]2(O)C(=O)COP(=O)(O)O (stereo not given in full)	none (no result: aDG glyco act, EBNA-1 inhibitor, ZTA DNA inh, p47phox inh, PG9 binder)
CCCC1CCC2(CC1)CCC2OC(=S)Nc1ccccc1 (stereo not given)	none (no result: aDG glyco act, EBNA-1 inhibitor, ZTA DNA inh, p47phox inh, PG9 binder)
CC(NC(=O)c1cc(-c2ccncc2)nc2ccc(Cl)cc12)C1CCCO1 (stereo not given)	none (no result: p47phox inh)
O=C(Nc1cccc(-c2nc3ncccc3o2)c1)c1cc2ccccc2o1	none
Cc1cc(C)nc(NC(=S)Nc2cccc(F)c2)c1	none
CCNc1nc(Cl)nc(-c2cn(-c3ccccc3)c3ccccc23)n1	PG9 binder 11, Rev-erbA mod 42 | PG9 binder conf 9.0 | PGV04 Ab binding 9.4 | Rev-erbA confirm inactive
Cc1ccccc1CNc1ncnc2cc(Cl)ccc12	PG9 binder 90, Rev-erbA mod 239 (no result: p47phox inh) | PG9 binder conf 90 | PGV04 Ab binding 96 | Rev-erbA confirm 189 | RORg counter 2.1
Cc1ccc2[nH]c(=O)c(COC(=O)c3cccs3)cc2c1	PG9 binder 18, Rev-erbA mod 33 | PG9 binder conf 50 | PGV04 Ab binding 66 | Rev-erbA confirm 21
CCOC(=O)[C@]12CCCC3=C1N(CCC3)C(=O)[C@@H](CC(=O)N1CCCCC1)C2	none (no result: aDG glyco act, EBNA-1 inhibitor, ZTA DNA inh, p47phox inh, PG9 binder)
C#CCNC(=O)C[C@H]1C[C@@]2(C(=O)OC)C(=C[C@H](COCc3ccccc3)O[C@@H]2C)N(Cc2cccc3ccccc23)C1=O	none (no result: aDG glyco act, EBNA-1 inhibitor, ZTA DNA inh, p47phox inh, PG9 binder)
O=c1sc(N2CCN(c3ccc(F)cc3)CC2)nc2ccsc12	PG9 binder 23, Rev-erbA mod 146 | PG9 binder conf 57 | PGV04 Ab binding 83 | Rev-erbA confirm 96 | RORg counter inactive
COC(=O)C1CN(Cc2ccc(OC)cc2)CCS(=O)(=O)N1Cc1cn(Cc2ccccc2)nn1 (stereo not given)	none (no result: aDG glyco act, EBNA-1 inhibitor, ZTA DNA inh, p47phox inh, PG9 binder)
CN(Cc1ccccc1)C(=O)OCc1cn(Cc2ccc(F)c(F)c2)nn1	none (no result: aDG glyco act, EBNA-1 inhibitor, ZTA DNA inh, p47phox inh, PG9 binder)
Cc1cc(OCC(=O)Nc2cccnc2)c2c(C)c(C)c(=O)oc2c1	PG9 binder 15, Rev-erbA mod 19 (no result: p47phox inh) | PG9 binder conf 14 | PGV04 Ab binding 16 | Rev-erbA confirm inactive
O=C(CSc1nc2nc3c(cc2c(=O)n1-c1ccccc1)CCCC3)Nc1ccccc1	PG9 binder 18, Rev-erbA mod 27 | PG9 binder conf 31 | PGV04 Ab binding 46 | Rev-erbA confirm 20
O=C(CSc1ncnc2c1oc1ccccc12)NCc1ccc(F)cc1	PG9 binder 51, Rev-erbA mod 395 | PG9 binder conf 25 | PGV04 Ab binding 74 | Rev-erbA confirm 434 | RORg counter inactive
Cc1c(C(=O)NCc2ccc(Cl)c(Cl)c2)sc(=O)n1Cc1cccc(F)c1	none (no result: EBNA-1 inhibitor, ZTA DNA inh, p47phox inh)
Cc1ccc(S(=O)(=O)N2CCC(c3nc4ccccc4o3)CC2)s1	none (no result: aDG glyco act, EBNA-1 inhibitor, ZTA DNA inh, p47phox inh, PG9 binder)
O=c1cc(-c2ccccc2)[nH]c2nc3ccccc3n12	PG9 binder 13, Rev-erbA mod 24 | PG9 binder conf 20 | PGV04 Ab binding 32 | Rev-erbA confirm 17
COC(=O)c1ccc(NC(=O)c2ccc3nc(C)sc3c2)cc1	PG9 binder 29, Rev-erbA mod 39 (no result: p47phox inh) | PG9 binder conf 32 | PGV04 Ab binding 49 | Rev-erbA confirm 18
Cc1ccc(C)c(Cn2c(=O)n(CCCC(=O)NCc3ccco3)c(=O)c3sccc32)c1	PG9 binder 18, Rev-erbA mod 18 | PG9 binder conf 21 | PGV04 Ab binding 29 | Rev-erbA confirm inactive
Cc1nc(N2CCN(C)CC2)c2c(C)c(C(=O)Nc3ccc(C)c(F)c3)sc2n1	none
N#C/C(C(=O)NCc1ccco1)=C1/SC=C(c2ccccc2)N1c1ccccc1	PG9 binder 41, Rev-erbA mod 38 | PG9 binder conf 42 | PGV04 Ab binding 59 | Rev-erbA confirm 30
CC(=O)O[C@]1(C(C)=O)CCC2C3C=C(C)C4=CC(=O)CCC4(C)C3CCC21C (stereo not given in full)	none (no result: aDG glyco act, EBNA-1 inhibitor, ZTA DNA inh, p47phox inh, PG9 binder)
CN1C(=O)C2(C(C#N)=C(N)Oc3n[nH]c(-c4ccc(Cl)cc4)c32)c2ccccc21 (stereo not given)	none
Cc1ccc(-c2nc3ncccc3o2)cc1NC(=O)CC(C)C	none
COCCn1c(SCc2cccc([N+](=O)[O-])c2)nc2ccccc2c1=O	none (no result: p47phox inh)
Cc1ccc(-c2nnc(SCC(=O)Nc3ccc(-c4nc5ccc(C)cc5s4)cc3)n2Cc2ccco2)cc1	none (no result: aDG glyco act, EBNA-1 inhibitor, ZTA DNA inh, p47phox inh, PG9 binder)
Cc1ccc(-c2nc3ncccc3o2)cc1NC(=O)c1cc2ccccc2o1	PG9 binder 8.9, Rev-erbA mod 19 | PG9 binder conf 12 | PGV04 Ab binding 35 | Rev-erbA confirm inactive
O=C(O)CSc1nc2ccccc2nc1Cc1ccccc1F	PG9 binder 10, Rev-erbA mod 22 (no result: p47phox inh) | PG9 binder conf 16 | PGV04 Ab binding 27 | Rev-erbA confirm inactive
C=CCn1c(SCC(=O)OC(C)C)nnc1-c1ccc(C)cc1	none (no result: aDG glyco act, EBNA-1 inhibitor, ZTA DNA inh, p47phox inh, PG9 binder)
COCCCNC(=O)C[C@H]1C[C@@]2(C(=O)OC)C(=C[C@H](C(C)(C)C)O[C@@H]2C)N(Cc2cccc3ccccc23)C1=O	none (no result: aDG glyco act, EBNA-1 inhibitor, ZTA DNA inh, p47phox inh, PG9 binder)
COc1ccc(C(=O)Nc2scc(-c3ccc(Cl)cc3Cl)c2C(N)=O)cc1	PG9 binder 9.8, Rev-erbA mod 62 | PG9 binder conf inactive | PGV04 Ab binding 19 | Rev-erbA confirm 56 | RORg counter inactive
C/C(=N/NC(=O)c1cccnc1)c1cccc(O)c1	none (no result: aDG glyco act, EBNA-1 inhibitor, ZTA DNA inh, p47phox inh, PG9 binder)
CCCCCc1ccc(NC(=O)OCCCN2CCC3(CCC(c4ccccc4)CC3)C2=O)cc1 (stereo not given)	none (no result: aDG glyco act, EBNA-1 inhibitor, ZTA DNA inh, p47phox inh, PG9 binder)
CCOC(=O)C1=C(CC)OC(N)=C(C#N)C1c1ccc(OC)c(C)c1OC (stereo not given)	none
COc1ccc2cc(C#N)c(SCC(=O)NNC(=O)Cc3ccccc3)nc2c1	PG9 binder 27, Rev-erbA mod 38 | PG9 binder conf 24 | PGV04 Ab binding 52 | Rev-erbA confirm inactive
Cc1ccc(Cn2nnc3c2-c2ccccc2S(=O)(=O)N(C(C)(C)C)C3)cc1	none (no result: aDG glyco act, EBNA-1 inhibitor, ZTA DNA inh, p47phox inh, PG9 binder)
N#Cc1c(-c2ccccc2)cc(-c2ccccc2)nc1Br	PG9 binder 8.7, Rev-erbA mod 29 | PG9 binder conf 14 | PGV04 Ab binding 17 | Rev-erbA confirm inactive
